Screens from PubChem.
This is a sample that favours compounds with a hit; in the whole collection about 3.2% have one here.
CRE Fsk mod – Cell signaling CRE-BLA (Fsk stim) | CHO CRE-bla reporter (cAMP response element driving beta-lactamase), forskolin EC10, beta-lactamase ratio | Potency, µM (titrated, usually from 38.2 µM), for inactives: top-dose activity change, negative = inhibition, hits mostly activators | hit rate 2.5% among 71,000 | AID 662, 2007; active = well fitted activation curve with a large enough effect in the signal ratio, with a control signal flat, not every such curve was filed as active; inconclusive = small, poorly fitted or top-dose-only effect, or effect the other way, or a change in a side signal; the % refers to the signal ratio; note: % of control where 0% means no effect
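CRE-bla CHO reporter cells treated with compound titration plus EC10 NKH 477 (water-soluble forskolin), incubated 3 h at 37 °C; CCF4 loading 2 h at room temperature, 460/530 nm emission ratio read, AC50 values derived for positive or negative modulators.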
ERK AVP block – qHTS Assay for Inhibitors of the ERK Signaling Pathway using a Homogeneous Screening Assay | Potency, µM (titrated, usually from 57.5 µM), without a hit: top-dose activity, negative = inhibition, usual class: inhibitors | AID 995, 2007 | HEK293-V1b, vasopressin-stimulated pERK AlphaScreen | hit rate 0.99% among 72,000; note: % is set by controls: 0 for no effect and ±100 for the full control effect; nearly all actives have a fitted effect of over 55% in size
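qHTS, compounds titrated on V1b-expressing HEK293 cells. Preincubation 30 min at 37C, vasopressin 25 nM for 5 min, lysis 10 min, bead incubation 5 hr at room temperature.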
15-hLO-2 inh – qHTS Assay for Inhibitors of 15-hLO-2 (15-human lipoxygenase 2). Polyunsaturated fatty acid lipoxygenase ALOX15B (Homo sapiens), O15296. purified 15hLO-2, xylenol orange hydroperoxide absorbance. Potency, µM (top dose mostly 57.1 µM), inactives show at the highest dose activity change, negative = inhibition, most hits filed as inhibitors. hit rate 0.56% among 110,000. AID 881, 2007; note: % is set by controls: 0 for no effect and ±100 for the full control effect; nearly all actives have a fitted effect of over 60% in size
Target sequence (O15296 whole entry, looked up): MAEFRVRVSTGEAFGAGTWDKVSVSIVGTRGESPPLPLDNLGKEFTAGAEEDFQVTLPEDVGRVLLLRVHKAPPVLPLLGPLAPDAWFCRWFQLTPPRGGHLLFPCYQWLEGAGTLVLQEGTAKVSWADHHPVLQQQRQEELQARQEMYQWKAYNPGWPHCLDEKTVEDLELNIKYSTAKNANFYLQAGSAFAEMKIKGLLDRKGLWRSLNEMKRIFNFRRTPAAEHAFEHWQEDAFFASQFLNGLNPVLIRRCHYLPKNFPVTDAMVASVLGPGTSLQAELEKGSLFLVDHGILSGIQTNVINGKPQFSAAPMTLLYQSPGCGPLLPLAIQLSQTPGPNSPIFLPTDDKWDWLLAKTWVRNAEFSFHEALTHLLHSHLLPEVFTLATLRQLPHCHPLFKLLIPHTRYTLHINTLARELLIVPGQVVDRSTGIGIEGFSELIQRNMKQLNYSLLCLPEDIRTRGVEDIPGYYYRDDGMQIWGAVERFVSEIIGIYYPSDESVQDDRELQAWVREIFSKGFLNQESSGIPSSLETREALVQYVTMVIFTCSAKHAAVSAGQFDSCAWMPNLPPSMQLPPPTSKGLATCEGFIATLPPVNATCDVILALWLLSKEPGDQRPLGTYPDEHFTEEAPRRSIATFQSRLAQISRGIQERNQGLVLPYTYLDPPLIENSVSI
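Enzyme 50 nM, AA 45 uM, 25 mM Hepes pH 7.5 + 0.01% Triton X-100; cpd preinc 15 min RT, rxn 90 min RT; stop/detect with 200 uM XO + 300 uM Fe(II) in 50 mM H2SO4, 30 min; A573/A405.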
15-hLO inh – qHTS Assay for Inhibitors of 15-hLO (15-human lipoxygenase); Polyunsaturated fatty acid lipoxygenase ALOX15 (Homo sapiens), P16050; purified 15hLO-1, xylenol orange hydroperoxide absorbance; Potency, µM (series often up to 57.1 µM), without a hit: at the top dose activity change, negative = inhibition, actives largely listed as inhibitors; hit rate 1.4% among 74,000; AID 887, 2007; note: % is set by controls: 0 for no effect and ±100 for the full control effect; nearly all actives have a fitted effect of over 55% in size
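Inhibition is scored from a chromogenic endpoint. After 15 min enzyme-compound contact, arachidonic acid (50 uM final) reacts 6 min with 40 nM 15hLO-1 at room temperature, then Fe-XO reagent is added for 30 min and absorbance ratio recorded.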
The depositor's hits bear a star; ? = inconclusive; . = no result given; [ ] = remark or other dose. Unless noted, calls come from the whole dose curve; as a rule, active = well fitted inhibition curve with a large enough effect; inconclusive = small, poorly fitted or top-dose-only effect; inactive = no such curve, though single readings can be large or run the other way. Potency is the fitted concentration of half-maximal effect.

SMILES	CRE Fsk mod	ERK AVP block	15-hLO-2 inh	15-hLO inh
CCOC(=O)C(CC)Sc1nnc2c3cc(C)ccc3n(C)c2n1 (configuration not stated)	.	.	-7%	.
Brc1ccccc1-c1nnc(COc2ncnc3c2cnn3-c2ccccc2)o1	?	32µM*	-15%	2%
Cc1nc(NCc2ccccc2)c2nc(-c3ccccc3)n(CCN3CCCCC3)c2n1	9%	-27%	36%	20µM*
CC(=C/C=C/C(C)=C/C=C/C=C(C)/C=C/C=C(C)/C=C/C(=O)O)/C=C/C(=O)O	7%	1%	-16%	5%
COC(=O)C1=C(C)N(Cc2ccccc2)[C@]23O[C@](C(=O)OC)(C(=O)N2C1c1ccccc1)C(C(=O)OC)C3C(=O)OC (some centres not stated)	.	2%[11.5 µM]	.	6%[11.4 µM]
COc1ccc(CNc2cc(-c3cccc(NS(C)(=O)=O)c3)ncn2)c(OC)c1	?	?	2%	-5%
Cc1ccc(OCCN2CCN(C(=O)CCC(=O)Nc3nnc(C)s3)CC2)cc1	7.9µM*	-11%	.	-12%
C=CCOc1ccc2nc(NC(=O)OC)[nH]c2c1	.	.	5%	.
COc1cc(C(=O)OCn2nnc3ccccc3c2=O)cc(OC)c1OC	6.3µM*	-21%	5%	0%
CSC1=C(C#N)C2(CCCC2)C(C#N)=C(N)N1	?	?	-5%	?
O=C(NCCO)c1ccc(-n2c(=O)c(=O)[nH]c3ccccc32)cc1	.	.	.	4%
CN(C)c1ncc2nc(-c3cn(C)c4ccccc34)c(=O)n(C[C@H]3CCCO3)c2n1	2µM*	?	3%	1%
Cc1cc(C)nc(Sc2nc(C)nc3c2oc2ccccc23)n1	2%	-22%	-20%	-2%
O=C(CSc1nc2scc(-c3ccco3)c2c(=O)n1-c1ccccc1)NCC1CCCO1 (configuration not stated)	?	?	-19%	?
CCNc1cc2n(c(=O)n1)CCc1cc(OC)c(OC)cc1-2	10µM*	-29%	-2%	6%
O=C(O)c1ccc(F)c(S(=O)(=O)Nc2cccc(F)c2)c1	.	.	.	-8%
CCCn1c(=NC(C)=O)c(C#N)cc2c(=O)n3cccc(C)c3nc21	2.5µM*	-7%	.	-17%
COC(=O)C/C=C\[C@@H](C)[C@H]1C=C[C@H](O)[C@@H](CO)O1	.	4%[11.5 µM]	.	15%[11.4 µM]
O=c1cnc2cncnc2n1Cc1ccc(F)cc1	3.2µM*	-8%	-5%	0%
O=C(O)c1ccc(NS(=O)(=O)c2ccsc2C(=O)O)c(O)c1	.	-11%	2%	15%
CCOc1cc(/C=C2\C(=O)N(c3ccc(C(N)=O)cc3)N=C2C)ccc1OC(=O)c1cccs1	.	.	5µM*	.
Cn1c(=O)c2c(nc(CN3CCC(C(N)=O)CC3)n2Cc2c(F)cccc2Cl)n(C)c1=O	?	-1%	-6%	-7%
COc1cccc(-c2nn(C)c3sc(C(=O)NCc4ccc(C)o4)cc23)c1	6.3µM*	25%	-23%	-23%
Cc1ccc(Cl)cc1N1CCN(S(=O)(=O)c2ccc3c(c2)OCCO3)CC1	5%	3%	-9%	-5%
COc1ccccc1CNc1ncnc2ccc(-c3cccnc3)cc12	?	20µM*	59%	-1%
SMILES	CRE Fsk mod	ERK AVP block	15-hLO-2 inh	15-hLO inh
CCCc1nc2oc3c(OC)ncnc3c2c2c1COC(C)(C)C2	.	.	3%	.
COc1ccc(Oc2ncc3nc(-c4ccc(F)cc4)c(=O)n(Cc4cccs4)c3n2)cc1	13µM*	-2%	-11%	1%
Nc1ccc(O)cc1C(=O)OCC(=O)C12CC3CC(CC(C3)C1)C2	?	-2%	5µM*	13µM*
Cc1ccc(NC(=O)c2ccc(Cl)c(N3C(=O)C=CC3=O)c2)cc1	.	.	0.32µM*	.
CCCN1Cc2cccc(C(=O)Nc3cc(OC)cc(OC)c3)c2C1=O	6.3µM*	-8%	-6%	-7%
CCOC(=O)N1CCC(NC(=O)c2cccc3c2C(=O)N(c2ccc(OC)cc2)C3)CC1	5µM*	-27%	-12%	?
COc1cc2[nH]c(=S)n(C3CCCC3)c(=O)c2cc1OC	?	?	-16%	16µM*
COc1cc2[nH]c(=S)n(CC3CCCO3)c(=O)c2cc1OC (configuration not stated)	?	-30%	0%	-4%
Cc1cccc(CNc2cc(-c3c(C)noc3C)ncn2)c1	?	2%	-7%	-6%
CCOC(=O)c1sc(NC(=O)CSc2nnc3c4ccccc4n(CC)c3n2)nc1C	6%	-23%	.	-17%
COc1ccc(-c2nnc(SCC(=O)NCc3cccs3)n2C(C)C)cc1	.	.	-1%	.
O=C1N=C(O)CN1/N=C\c1ccc(-c2ccc([N+](=O)[O-])cc2)o1	?	0%	-27%	2%[25.6 µM]
Cn1c(=O)c2c(nc(CN3CCN(Cc4ccccc4)CC3)n2Cc2ccccc2)n(C)c1=O	14%	.	6%	20µM*
O=C(CSc1nc2ccc(S(=O)(=O)N3CCOCC3)cc2[nH]1)N1CCOCC1	0%	39%	-15%	7.9µM*
c1ccc2c(NCCN3CCOCC3)nc(-c3ccoc3)nc2c1	?	?	24%	2%
COc1ccc(C(=O)Oc2c(CN3CCOCC3)cc(Cl)c3cccnc23)cc1	14%	-12%	17%	-3%
COc1ccc(-c2nnc(CSc3ncnc4sc5c(c34)CCC5)o2)cc1OC	2.5µM*	9%	-9%	-13%
O=C(O)C1Cc2c([nH]c3ccccc23)C(c2ccc3c(c2)OCO3)N1 (configuration not stated)	?	-28%	-6%	13µM*
CCc1ccc(CCC(=O)Nc2sc3c(c2C#N)CCCC3)o1	?	-29%	-14%	16µM*
CCOC(=O)Cc1nnc(NC(=O)c2ccccc2OC)s1	?	-10%	-12%	4%
O=C1c2cccc(O)c2C(=O)c2c(O[C@@H]3O[C@H](CO)[C@@H](O)[C@H](O)[C@@H]3O)cccc21	14%[7.6 µM]	3%[11.5 µM]	10%[11.4 µM]	-3%[11.4 µM]
CCCc1nc2oc3c(NCCOCCO)ncnc3c2c2c1COC(C)(C)C2	2µM*	?	2%	5%
CN(C)c1nc(N)nc(Cn2ccnc2)n1	6.3µM*	-21%	-2%	-3%
CCCCNC(=O)c1cc2c(=O)n3cccc(C)c3nc2n1C	?	.	-8%	-2%
Cc1cc(Nc2cccc(F)c2)nc(-c2ccccc2O)n1	?	7.9µM*	9%	10µM*
S=C1N[C@H](c2ccccc2)N[C@H](c2ccccc2)S1	12%[7.6 µM]	-17%[11.5 µM]	-29%[11.4 µM]	-24%[11.4 µM]
COc1ccc(Oc2ncc3nc(-c4cccc(C#N)c4)c(=O)n(CCC#N)c3n2)cc1	?	?	-2%	4%
C=CCn1c(SCc2nc3ccccc3c(=O)[nH]2)nc2ccccc2c1=O	.	.	-11%	.
